Laboratory results reported in PubChem BioAssay (NCI).
This is part of a sample that, as a whole, favours compounds with a hit. Of some 79,000 tested, about 15% had one in any assay. Active and inactive are the calls of the source. No stated cut-off is given here; in the data, active means growth inhibition above about 70%; inactive means the rest.

Columns and labels:
[1] = NCI Yeast Anticancer Drug Screen. Data for the rad52 strain (AID 147);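 further: 0% = growth of vehicle-treated control cultures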; conditions: S. cerevisiae rad52 mutant growth inhibition, active compounds read high
Method in brief: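 DNA repair-defective yeast; compound exposure; growth scored against vehicle controls.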

[2] = NCI Yeast Anticancer Drug Screen. Data for the wt1 strain (AID 149);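 further: 0% = growth of vehicle-treated wt1 cultures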; conditions: S. cerevisiae wt1 strain (SPY 50644) growth inhibition, active compounds read high
Method in brief: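 wt1 yeast, compound-treated; % growth inhibition vs vehicle control.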

[3] = NCI Yeast Anticancer Drug Screen. Data for the rad50EPP+ strain (AID 151);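 further: 0% = growth of vehicle-treated control cultures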; conditions: S. cerevisiae rad50 mutant strain, active compounds read high
Method in brief: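 rad50EPP+ yeast treated with test compounds. Readout: growth vs vehicle control.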

[4] = NCI Yeast Anticancer Drug Screen. Data for the mgt1 strain (AID 153); conditions: S. cerevisiae mgt1 mutant growth inhibition, active compounds read high
Method in brief: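 Growth inhibition relative to vehicle controls was scored for the mgt1 yeast strain after compound exposure.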

[5] = NCI Yeast Anticancer Drug Screen. Data for the rad50 strain (AID 155);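 further: 0% = growth of vehicle-only cultures of the same strain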; conditions: S. cerevisiae rad50 strain growth inhibition, active compounds read high
Method in brief: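 Genetically altered yeast (DNA repair pathway); compound treatment; growth inhibition vs vehicle ctrl.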

[6] = NCI Yeast Anticancer Drug Screen. Data for the mec2-1 strain (AID 157); conditions: S. cerevisiae mec2-1 strain, active compounds read high
Method in brief: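 Growth inhibition is read against vehicle-treated controls after compound exposure of the mec2-1 yeast strain, which is defective in DNA damage repair or cell cycle control.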

[7] = NCI Yeast Anticancer Drug Screen. Data for the rad14 strain (AID 159);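 further: 0% = growth of vehicle-treated control cultures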; conditions: S. cerevisiae rad14 strain growth inhibition, active compounds read high
Method in brief: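 Test compounds were applied to a repair-deficient yeast strain. Its growth was then compared with that of cultures given vehicle alone, and inhibition was expressed relative to those controls.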

[8] = NCI Yeast Anticancer Drug Screen. Data for the sgs1 mgt1 strain (AID 161);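 further: 0% = growth of cultures given vehicle only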; conditions: S. cerevisiae sgs1 mgt1 strain, active compounds read high
Method in brief: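 Compounds are added to genetically altered yeast, and growth is compared with cultures given vehicle alone to give percent inhibition.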

[9] = NCI Yeast Anticancer Drug Screen. Data for the cln2 rad14 strain (AID 165);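 further: 0% = growth equal to vehicle treated cultures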; conditions: S. cerevisiae cln2 rad14 strain, active compounds read high
Method in brief: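 Growth inhibition, relative to vehicle-treated controls, is the read-out. The test organism is a yeast strain with defined genetic alterations, cln2 rad14.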

[10] = NCI Yeast Anticancer Drug Screen. Data for the bub3 strain (AID 167); conditions: S. cerevisiae bub3 mutant strain, active compounds read high
Method in brief: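 Yeast carrying a defined mutation is treated with each compound, and growth is compared with that of vehicle-exposed cells to give inhibition.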

[11] = NCI Yeast Anticancer Drug Screen. Data for the wt2 strain (AID 169);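 further: 0% = growth of vehicle-treated yeast cultures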; conditions: S. cerevisiae wt2 strain growth inhibition, active compounds read high
Method in brief: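 Compound exposure of yeast; growth compared with vehicle controls; inhibition reported.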

[12] = NCI Yeast Anticancer Drug Screen. Data for the mlh1 strain (AID 171);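 further: 0% = growth of vehicle-treated control cultures of the same strain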; conditions: S. cerevisiae mlh1 strain growth inhibition, active compounds read high
Method in brief: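 Compounds are applied to a genetically altered yeast strain, and its growth is compared with that of vehicle-treated cultures to give percent inhibition.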

[13] = NCI Yeast Anticancer Drug Screen. Data for the sgs1 strain (AID 173);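 further: 0% = growth of vehicle-only control cultures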; conditions: S. cerevisiae sgs1 mutant, active compounds read high
Method in brief: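 Compounds applied to genetically altered yeast; growth compared with vehicle-treated cultures to give % inhibition.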

[14] = NCI Yeast Anticancer Drug Screen. Data for the mlh1 rad18 strain (AID 175); conditions: S. cerevisiae mlh1 rad18 strain growth inhibition, active compounds read high
Method in brief: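 Cells of a genetically altered yeast strain, deficient in DNA damage repair, were treated with compound. Their growth was then compared with that of vehicle-treated cultures to give inhibition.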

[15] = NCI Yeast Anticancer Drug Screen. Data for the rad18 strain (AID 177); conditions: S. cerevisiae rad18 mutant growth inhibition, active compounds read high
Method in brief: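 Compounds are applied to a repair-deficient yeast strain, and growth is compared with that of vehicle-treated cultures to give percent inhibition.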

[16] = at 5.0 µM (retest, dose inferred, filed as 0.5)
[17] = at 50.0 µM (retest, dose inferred, filed as 5.0)

Measured: growth inhibition

CCCOC(=O)C(F)C(Br)C(=O)OCCC (stereo not drawn)
inactive: [1]; at 1.2 µM 38% | [2]; at 1.2 µM 42% | [3]; at 1.2 µM 33% | [3]; at 3.7 µM 28% | [4]; at 1.2 µM 54% | [5]; at 1.2 µM 58% | [5]; [16] 44% | [6]; [16] 67% | [7]; at 1.2 µM 21% | [7]; at 3.7 µM 67% | [8]; [16] 21% | [9]; [16] 11% | [10]; at 1.2 µM 38% | [10]; [16] 30% | [11]; at 1.2 µM 57% | [12]; at 1.2 µM 40% | [13]; at 1.2 µM 50% | [15]; at 1.2 µM 59%
active: [1]; at 3.7 µM 89% | [1]; at 11.0 µM 96% | [1]; at 33.0 µM 96% | [1]; at 100.0 µM 99% | [2]; at 3.7 µM 95% | [2]; at 11.0 µM 98% | [2]; at 33.0 µM 97% | [2]; at 100.0 µM 99% | [3]; at 11.0 µM 94% | [3]; at 33.0 µM 98% | [3]; at 100.0 µM 98% | [4]; at 3.7 µM 90% | [4]; at 11.0 µM 97% | [4]; at 33.0 µM 98% | [4]; at 100.0 µM 99% | [5]; at 3.7 µM 90% | [5]; at 11.0 µM 97% | [5]; at 33.0 µM 97% | [5]; [17] 98% | [5]; at 50.0 µM 89.8% | [5]; at 100.0 µM 99% | [6]; at 1.2 µM 71% | [6]; at 3.7 µM 97% | [6]; at 11.0 µM 97% | [6]; at 33.0 µM 98% | [6]; [17] 100% | [6]; at 50.0 µM 92% | [6]; at 100.0 µM 99% | [7]; at 11.0 µM 97% | [7]; at 33.0 µM 97% | [7]; at 100.0 µM 100% | [8]; [17] 98% | [8]; at 50.0 µM 91.9% | [9]; [17] 70% | [9]; at 50.0 µM 90.7% | [10]; at 3.7 µM 82% | [10]; at 11.0 µM 93% | [10]; at 33.0 µM 96% | [10]; [17] 99% | [10]; at 50.0 µM 90.5% | [10]; at 100.0 µM 96% | [11]; at 3.7 µM 98% | [11]; at 11.0 µM 98% | [11]; at 33.0 µM 98% | [11]; at 100.0 µM 100% | [12]; at 3.7 µM 92% | [12]; at 11.0 µM 98% | [12]; at 33.0 µM 97% | [12]; at 100.0 µM 99% | [13]; at 3.7 µM 96% | [13]; at 11.0 µM 98% | [13]; at 33.0 µM 97% | [13]; at 100.0 µM 99% | [14]; [16] 93% | [14]; [17] 98% | [14]; at 50.0 µM 89% | [15]; at 3.7 µM 93% | [15]; at 11.0 µM 97% | [15]; at 33.0 µM 96% | [15]; at 100.0 µM 98%
